From PubChem BioAssay AID743446 (Broad Institute, 2014)
Measured potencies and affinities stand elsewhere. Unmarked numbers belong to inactive results. How the calls were made is not given here.

Test: HEK293 cell cytotoxicity, dose response, cytotoxicity control, plate reader, cherry-picked samples (AID 743446)
Conditions: active compounds read low; at 26 µM unless noted

SMILES | max activity
O=C(Nc1nc2c(s1)CCCC2)C1COc2ccccc2O1 (stereo unspecified) | 55.6% [at 0.05 µM]
C[C@@H]1CN([C@H](C)CO)C(=O)c2cc(NC(=O)Nc3cccc4ccccc34)ccc2O[C@@H]1CN(C)C(=O)Nc1ccccc1 | 29.1% [at 0.8 µM]
COc1ccccc1CN(C)C[C@@H]1OCc2cnnn2CCCC(=O)N([C@H](C)CO)C[C@H]1C | 11% [at 0.38 µM]
Cc1ccnc(Nc2nc(-c3sc(C)nc3C)cs2)c1 | -16.3% [at 6 µM]
OC[C@H]1[C@@H](c2ccc(-c3ccc(F)cc3)cc2)[C@@H]2CN(Cc3ccccn3)CCCCN12 | -12.3%
CSc1ccc(NC(=O)Nc2cc(C)ccn2)cc1 | 12.9% [at 0.05 µM]
